Our source for the Potency and outcome values is PubChem BioAssay (NCATS).

Experiment [1] can be described thus: Cytometric Cell-Based qHTS for Inhibitors of the mTORC1 Signaling Pathway in MEF (Tsc2-/-, p53-/-) Cells (AID 2660).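 Further: Tsc2 and p53 null MEFs carrying empty vector with compound for 24 h; percent of cells above a phospho-rpS6 to PI ratio cutoff in each well; series mostly up to about 38 µM.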 The method, boiled down:
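Cells are plated, treated with compound for 24 hrs at 37 degree Celsius, then fixed, blocked and immunostained for phospho-rpS6 Ser235/236. Propidium iodide counterstain follows. Per-well % positive cells is derived from the PI-normalized phospho-S6 signal.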
For orientation: qHTS replaces the single test concentration by a dilution series.

Experiment [2] can be described thus: High Content Imaging Cell-Based qHTS for Inhibitors of the mTORC1 Signaling Pathway in MEF (Tsc2-/-, p53-/-) Cells (AID 2666).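 Further: percent of cells scored positive for phospho-rpS6 Ser235/236 immunostaining by imaging.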 A digest of the protocol:
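Tsc2-/-, p53-/- MEFs (empty-vector stable) grown in DMEM + 10% FBS were exposed to compounds for 24 hrs at 37 degree Celsius, fixed, and stained with Alexa-488 anti-phospho-rpS6 Ser235/236 plus Hoechst. Imaging gave the percentage of positive cells per well.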

A short description of experiment [3]: High Content Imaging Cell-Based qHTS for Inhibitors of the mTORC1 Signaling Pathway in MEF Cells (AID 2667). Further: potency means the concentration at half of the fitted maximal effect. The method, boiled down: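 Tsc2-/-, p53-/- MEFs stably re-expressing WT Tsc2, grown in DMEM + 10% FBS, were treated with compounds for 24 hrs at 37 degree Celsius, fixed, and stained with Alexa-488 phospho-rpS6 Ser235/236 antibody plus Hoechst; results given as % positive cells.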

The nature of experiment [4]: Validation screen for small molecules that induce DNA re-replication in MCF 10A normal breast cells (AID 463097). Further: nearly all actives have a fitted effect of over 60% in size. Further: potency means the concentration at half of the fitted maximal effect. A digest of the protocol:
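Image-based qHTS: normal breast cells are incubated with compound for 48 hr, stained with Hoechst, and scanned for total nuclear fluorescence. Compounds raising the fraction of nuclei with elevated DNA content count as re-replication inducers.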

Experiment [5] addresses Ubiquitin carboxyl-terminal hydrolase 2 (Homo sapiens) (UniProt O75604). Description: qHTS Validation Assay for Inhibitors of Ubiquitin-specific Protease USP2a Using CHOP2 as the Reporter (AID 463106). A digest of the protocol: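 Readout was coupled fluorescence (Ex 485/Em 531 nm), read 60 min after adding 25 nM final Ub-CHOP2 and 25 nM reporter substrate. Beforehand, 10 nM final USP2 core had 30 min at RT with compound in pH 8.0 buffer. Curves were fitted after normalization to NEM and flagged for artifacts using time-zero reads.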

For experiment [6], the target named is DNA polymerase III PolC-type (Bacillus subtilis (strain 168)) (UniProt P13267). Nature of the experiment: qHTS Validation Assay for the Inhibitors of DNA Replication in Gram-Positive Bacteria (AID 485295). Further: potency means the concentration at half of the fitted maximal effect. A digest of the protocol: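 First, compound is mixed with the reconstituted replication complex and held at room temperature. Next, circular single-stranded M13Gori with nucleotides starts synthesis. Finally, PicoGreen in EDTA halts the reaction and stains double-stranded product for fluorescence reading.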

For experiment [7], the target named is Tumor susceptibility gene 101 protein (Homo sapiens) (UniProt Q99816). Description: qHTS Validation Assay for Iinhibitors of HIV-1 Budding by Blocking the Interaction of PTAP/TSG101 (AID 485342; calls by dose curve). The method, boiled down:
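Binding of a FITC-tagged PTAP-motif peptide (50 nM) to the Tsg101 binding domain (10 uM) is monitored by fluorescence polarization. Compounds are pin-delivered before peptide addition, and incubation runs 20 min at room temperature.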

Experiment [8] addresses Beta-2 adrenergic receptor (Homo sapiens) (UniProt P07550). Description: qHTS validation assay of beta-arrestin-biased ligands of beta2-adrenergic receptor (AID 485366). The method, boiled down:
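Compound series up to 46 microM applied to beta2-AR/beta-arrestin Tango cells, 18 hr, 37 degrees C, 5% CO2. Read-out: tTA-driven luciferase luminescence, converted to %Activity; concentration-response curves assigned curve classes.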

Experiment [9] in a line: Cytometry Cell-Based qHTS for Inhibitors of the mTORC1 Signaling Pathway in MEF cells (AID 2668). Further: potency means the concentration at half of the fitted maximal effect. A digest of the protocol:
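Tsc2-/-, p53-/- MEFs re-expressing WT Tsc2; cpd 24 hrs, 37 degree Celsius; PFA fix, Alexa-488 p-rpS6 (Ser235/236) Ab 2 hrs RT, PI counterstain; Acumen 488nm scan; p-S6/PI ratio → % positive cells; PI count = viability.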

In experiment [10] the target is ATP-dependent 6-phosphofructokinase (Trypanosoma brucei brucei) (UniProt O15648). Description: qHTS Validation Assay to Find Inhibitors of T. brucei phosphofructokinase (AID 485368). A digest of the protocol:
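qHTS format, up to 57 uM. PFK 1.25 nM; F6P 0.5 mM; ATP 0.1 mM; 5 mM MgCl2, 0.01% Tween20, 0.1% BSA; 0.1 M TEA pH 8.0; 45 min RT; ADP-Glo readout; no-enzyme control = full inhibition.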

Records with an inconclusive call do not appear. Calls of active or inactive are those of the source. Unless noted, the call rests on the fitted dose curve; in most records, active means well fitted curve in the direction sought with a large enough effect; inconclusive means small, poorly fitted or top-dose-only effect, or another doubt; inactive means no such curve, though single readings can be large; an effect the other way counts as inactive or inconclusive.

Chain of DNA polymerase III PolC-type (Bacillus subtilis (strain 168)) (P13267 whole entry, looked up): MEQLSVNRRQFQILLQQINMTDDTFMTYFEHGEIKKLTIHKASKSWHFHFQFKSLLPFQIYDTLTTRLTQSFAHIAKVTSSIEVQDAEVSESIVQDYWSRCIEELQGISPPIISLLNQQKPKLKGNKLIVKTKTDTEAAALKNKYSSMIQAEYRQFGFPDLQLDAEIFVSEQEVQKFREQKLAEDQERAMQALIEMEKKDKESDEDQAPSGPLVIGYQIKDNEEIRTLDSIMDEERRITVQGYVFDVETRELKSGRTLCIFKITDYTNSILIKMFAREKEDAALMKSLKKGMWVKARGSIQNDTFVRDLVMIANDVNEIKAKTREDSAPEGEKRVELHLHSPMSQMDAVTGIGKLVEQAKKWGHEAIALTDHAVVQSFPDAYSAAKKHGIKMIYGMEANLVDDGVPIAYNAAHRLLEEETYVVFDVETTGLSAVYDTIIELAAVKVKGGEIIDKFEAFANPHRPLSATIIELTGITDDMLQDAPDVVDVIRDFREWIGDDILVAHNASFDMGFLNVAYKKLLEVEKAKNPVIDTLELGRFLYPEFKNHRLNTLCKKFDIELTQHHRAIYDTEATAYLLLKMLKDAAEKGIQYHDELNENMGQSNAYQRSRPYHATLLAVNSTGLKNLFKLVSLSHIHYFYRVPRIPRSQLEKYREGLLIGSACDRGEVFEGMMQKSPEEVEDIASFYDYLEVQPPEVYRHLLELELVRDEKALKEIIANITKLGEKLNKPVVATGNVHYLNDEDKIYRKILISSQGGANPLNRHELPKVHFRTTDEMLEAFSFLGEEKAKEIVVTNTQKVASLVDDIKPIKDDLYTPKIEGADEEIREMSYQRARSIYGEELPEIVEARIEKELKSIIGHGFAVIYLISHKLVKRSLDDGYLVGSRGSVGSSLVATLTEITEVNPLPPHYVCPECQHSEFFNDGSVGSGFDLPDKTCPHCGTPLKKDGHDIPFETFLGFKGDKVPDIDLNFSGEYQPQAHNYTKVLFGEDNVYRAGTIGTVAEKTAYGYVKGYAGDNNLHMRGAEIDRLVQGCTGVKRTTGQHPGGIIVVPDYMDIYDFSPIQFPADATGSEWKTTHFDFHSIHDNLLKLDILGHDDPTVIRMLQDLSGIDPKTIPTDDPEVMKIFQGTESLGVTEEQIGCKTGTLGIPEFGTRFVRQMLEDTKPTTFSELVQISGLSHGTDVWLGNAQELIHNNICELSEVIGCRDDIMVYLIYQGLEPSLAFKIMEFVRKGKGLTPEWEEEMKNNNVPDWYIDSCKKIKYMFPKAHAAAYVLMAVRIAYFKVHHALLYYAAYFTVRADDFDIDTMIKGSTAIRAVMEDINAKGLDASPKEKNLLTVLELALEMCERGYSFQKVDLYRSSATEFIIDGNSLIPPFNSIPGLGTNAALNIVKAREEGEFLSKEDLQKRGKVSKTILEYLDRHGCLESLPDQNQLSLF
Chain of ATP-dependent 6-phosphofructokinase (Trypanosoma brucei brucei) (O15648 whole entry, looked up): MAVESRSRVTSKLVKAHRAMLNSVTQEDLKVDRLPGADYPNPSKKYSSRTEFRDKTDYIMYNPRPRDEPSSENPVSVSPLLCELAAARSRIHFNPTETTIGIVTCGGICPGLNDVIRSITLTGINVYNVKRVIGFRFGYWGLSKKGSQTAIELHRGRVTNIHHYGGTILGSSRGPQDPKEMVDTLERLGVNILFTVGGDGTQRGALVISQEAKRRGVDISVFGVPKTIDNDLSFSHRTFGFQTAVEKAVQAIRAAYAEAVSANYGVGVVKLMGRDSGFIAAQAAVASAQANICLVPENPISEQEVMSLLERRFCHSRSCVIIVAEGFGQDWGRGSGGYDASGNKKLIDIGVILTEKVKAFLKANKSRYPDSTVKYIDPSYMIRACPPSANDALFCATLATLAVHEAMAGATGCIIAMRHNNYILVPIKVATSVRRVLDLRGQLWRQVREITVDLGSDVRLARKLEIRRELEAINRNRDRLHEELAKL
Chain of Beta-2 adrenergic receptor (Homo sapiens) (P07550 whole entry, looked up): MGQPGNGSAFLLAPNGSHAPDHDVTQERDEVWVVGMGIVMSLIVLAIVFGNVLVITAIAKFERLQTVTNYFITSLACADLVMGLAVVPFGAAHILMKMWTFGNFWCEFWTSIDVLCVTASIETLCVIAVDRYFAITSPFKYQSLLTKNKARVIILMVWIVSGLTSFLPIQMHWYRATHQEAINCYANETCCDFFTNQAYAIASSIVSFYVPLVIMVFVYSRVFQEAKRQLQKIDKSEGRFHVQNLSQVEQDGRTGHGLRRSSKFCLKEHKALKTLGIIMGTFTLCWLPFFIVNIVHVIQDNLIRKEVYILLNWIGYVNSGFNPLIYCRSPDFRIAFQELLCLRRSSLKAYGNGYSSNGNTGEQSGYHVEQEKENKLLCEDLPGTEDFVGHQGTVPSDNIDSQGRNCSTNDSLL
Chain of Ubiquitin carboxyl-terminal hydrolase 2 (Homo sapiens) (O75604 whole entry, looked up): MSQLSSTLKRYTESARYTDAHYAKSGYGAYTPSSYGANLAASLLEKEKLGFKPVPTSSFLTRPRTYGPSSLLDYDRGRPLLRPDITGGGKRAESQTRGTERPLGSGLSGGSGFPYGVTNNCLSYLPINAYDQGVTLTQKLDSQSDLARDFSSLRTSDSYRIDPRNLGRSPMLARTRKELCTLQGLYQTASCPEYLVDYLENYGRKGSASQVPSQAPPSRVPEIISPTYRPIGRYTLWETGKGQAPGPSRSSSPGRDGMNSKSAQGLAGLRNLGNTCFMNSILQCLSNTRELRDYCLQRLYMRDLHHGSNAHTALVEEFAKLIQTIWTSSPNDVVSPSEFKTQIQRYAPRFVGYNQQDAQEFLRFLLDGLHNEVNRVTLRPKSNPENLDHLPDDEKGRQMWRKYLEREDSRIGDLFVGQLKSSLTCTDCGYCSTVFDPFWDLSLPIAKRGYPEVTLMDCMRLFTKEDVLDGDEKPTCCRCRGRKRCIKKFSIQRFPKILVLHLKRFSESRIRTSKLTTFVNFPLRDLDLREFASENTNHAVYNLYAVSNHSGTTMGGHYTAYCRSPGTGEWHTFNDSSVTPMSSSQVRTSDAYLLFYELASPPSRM
Chain of Tumor susceptibility gene 101 protein (Homo sapiens) (Q99816 whole entry, looked up, the tested form may be a part): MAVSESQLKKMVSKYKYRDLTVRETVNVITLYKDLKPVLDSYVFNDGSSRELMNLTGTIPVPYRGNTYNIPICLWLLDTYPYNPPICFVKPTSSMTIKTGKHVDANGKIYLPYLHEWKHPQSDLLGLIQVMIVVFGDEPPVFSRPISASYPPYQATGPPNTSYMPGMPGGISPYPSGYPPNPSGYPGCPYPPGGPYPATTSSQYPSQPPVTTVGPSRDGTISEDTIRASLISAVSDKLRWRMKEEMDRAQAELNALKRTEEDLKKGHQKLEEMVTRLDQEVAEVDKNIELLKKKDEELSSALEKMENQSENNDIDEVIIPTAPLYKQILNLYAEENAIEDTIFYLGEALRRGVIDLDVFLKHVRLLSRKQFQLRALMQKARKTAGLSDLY

On to `O=C1c2ccccc2-c2n[nH]c3cccc1c23`, for which the Potency result in experiment [1], in experiment [2], in experiment [3], in experiment [4] and in experiment [6] was “inactive” throughout. For the same molecule, the call in experiment [5], in experiment [7] and in [8] was inactive.

Regarding `Oc1ccc(-c2nc(-c3ccc(F)cc3)c(-c3ccncc3)[nH]2)cc1`, the Potency result in experiment [1], in experiment [2], in [3], in experiment [9], in experiment [6] and in [10] was “inactive” each time. Further, the molecule was called inactive in experiment [5], in experiment [7] and in experiment [8].

With `CC1(C)C(=O)N(CCN2CCC(C(=O)c3ccc(F)cc3)CC2)c2ccccc21`, the Potency result in experiment [1], in experiment [2], in experiment [3], in [9] and in [6] was “inactive” each time. The call in [5], in experiment [7] and in experiment [8] was inactive.

Take `O=C1c2c(O)cc(O)cc2OC(c2ccc(O)c(O)c2)C1O` (centres undefined): the Potency entry in experiment [1], in experiment [2], in [3], in experiment [9] and in experiment [6] was “inactive” each time. The result in experiment [5], in experiment [7] and in experiment [8] was inactive.

For the molecule `O=c1ccc2ccc(O)c(O)c2o1`, the Potency result in experiment [1], in experiment [2], in experiment [3], in experiment [9], in [4] and in [6] was “inactive” throughout. Moreover, the molecule was called inactive in experiment [5], in [7] and in experiment [8].

For the molecule `COc1ccccc1N1CCN(CCN(C(=O)C2CCCCC2)c2ccccn2)CC1`, the Potency entry in [1], in [2], in experiment [3], in experiment [9], in [4] and in [6] was “inactive” in each case. The Potency entry in experiment [10] is “inactive”. Besides, the result in [5], in [7] and in [8] was inactive.

`O=Nc1c(-c2c(O)[nH]c3cc(Br)ccc23)[nH]c2ccccc12`: the Potency was 2.33 µM (active) in experiment [3] and 5.21 µM (active) in [9]. The Potency entry in experiment [4] and in experiment [6] was “inactive” each time. For the same molecule, the result in experiment [5], in experiment [7] and in experiment [8] was inactive.

As for `Oc1ccc2ccccc2c1SSc1c(O)ccc2ccccc12`, the Potency result in experiment [1], in experiment [2], in experiment [3], in experiment [9], in experiment [6] and in experiment [10] was “inactive” in each case. Moreover, the molecule was classed as inactive in experiment [7] and in experiment [8].

Turning to `CCOC(=O)C(C)Oc1cccc2c(=O)n(CC(=O)Nc3ccc4c(c3)OCCO4)ccc12` (centres undefined), the Potency result in [1], in experiment [2], in experiment [3], in [9], in experiment [6] and in experiment [10] was “inactive” in each case. For the same molecule, the call in experiment [5], in experiment [7] and in experiment [8] was inactive.

`COc1cc2c(cc1OC)C1CC(=O)C(CC(C)C)CN1CC2` (centres undefined): the Potency result in experiment [1], in experiment [2], in [3] and in [6] was “inactive” each time. For the same molecule, the call in [5], in experiment [7] and in [8] was inactive.

Turning to `O=c1c(O)c(-c2ccc(O)cc2O)oc2cc(O)cc(O)c12`, the Potency result in experiment [1], in [2], in experiment [3], in experiment [9] and in experiment [4] was “inactive” each time. The Potency in experiment [6] was 18.9 µM (active). Further, the molecule was called inactive in [7] and in [8].

Regarding `COc1ccc2cc([C@H](C)C(=O)O)ccc2c1`, the Potency result in experiment [1], in experiment [3], in [9], in experiment [4] and in experiment [6] was “inactive” throughout. In addition, the molecule was classed as inactive in experiment [5] and in [7].

Consider `CC(=O)O[C@H]1C(=O)[C@@]2(C)C([C@H](OC(=O)c3ccccc3)[C@]3(O)C[C@H](OC(=O)[C@H](O)[C@@H](NC(=O)c4ccccc4)c4ccccc4)C(C)=C1C3(C)C)[C@]1(OC(C)=O)CO[C@@H]1C[C@@H]2O` (some centres undefined), for which the Potency entry in [1], in experiment [2], in [6] and in experiment [10] was “inactive” throughout. Further, the Potency in experiment [4] is 0.0224 µM (active). Besides, the call in experiment [5], in [7] and in [8] was inactive.

`C[C@H](Cc1ccc(O)c(O)c1)[C@@H](C)Cc1ccc(O)c(O)c1`: the Potency entry in experiment [1], in experiment [2] and in [3] was “inactive” throughout. Besides, the molecule was classed as inactive in experiment [5], in experiment [7] and in experiment [8].

As for `Nc1nc(OCc2ccccc2)c2[nH]cnc2n1`, the Potency result in experiment [1], in experiment [2], in experiment [3], in experiment [9], in experiment [4] and in experiment [6] was “inactive” in each case. The call in [5], in [7] and in experiment [8] was inactive.

In the case of `NNc1nncc2ccccc12`, the Potency entry in experiment [1], in experiment [2], in experiment [3], in experiment [9], in experiment [4] and in experiment [6] was “inactive” each time. Moreover, the Potency result in experiment [10] was “inactive”. Besides, the call in experiment [5], in experiment [7] and in experiment [8] was inactive.

In the case of `OC(CN1CCN(c2cccc(Cl)c2)CC1)C(c1ccccc1)c1ccccc1` (centres undefined), the Potency result in experiment [1], in [2], in experiment [3], in experiment [9], in [6] and in experiment [10] was “inactive” in each case. Further, the call in experiment [5], in experiment [7] and in experiment [8] was inactive.

As for `CN(C)CCCC1(c2ccc(F)cc2)OCc2cc(C#N)ccc21` (centres undefined), the Potency result in experiment [1], in [2], in [3], in [9], in [4] and in [6] was “inactive” throughout. The result in experiment [5], in experiment [7] and in experiment [8] was inactive.

In the case of `O=C(CCc1ccc(O)cc1)c1c(O)cc(O)cc1O`, the Potency result in experiment [1], in experiment [2], in [3], in experiment [9], in experiment [4] and in [6] was “inactive” in each case. The Potency entry in experiment [10] is “inactive”. The molecule was classed as inactive in [5], in experiment [7] and in experiment [8].
